# Assay results as given in PubChem BioAssay (EPA / NIEHS).
# Values joined by “and” are separate entries in the source; they are usually repeats but may differ in a detail not shown here. Equal entries are not always repeated. Records with an inconclusive call do not appear. Active and inactive are the calls of the source. The calls were made as follows, unless noted: active = hit-call score of the fitted dose curve at least 0.9, where 1 is the maximum; inactive = score below 0.9.
# How the values were obtained:
# [1] = ATG_NF_kB_CIS: Attagene CIS-FACTORIAL HepG2 Assay for human Nuclear Factor Kappa B (NF-kB) (AID 2282991); details: HepG2 Attagene cis-factorial NF-kB reporter mRNA; actives raise or lower the signal
# In short: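 Multiplexed cis-reporter assay in transiently transfected HepG2. 24 h treatment; RNA isolated, RT-PCR, labelled fragments resolved by CE. DMSO baseline.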
# [2] = ATG_NRF2_ARE_CIS: Attagene CIS-FACTORIAL HepG2 Assay for human Nuclear Factor Erythroid 2 Related Factor 2 (NFR2) response to Antioxidant Response Elements (ARE) (AID 2282992); details: HepG2 Attagene ARE/NRF2 reporter, transcription factor activity; actives raise or lower the signal
# In short: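 Endogenous transcription factor activity read out as reporter transcript levels (RT-PCR plus capillary electrophoresis, fluorescence) in transiently transfected HepG2 cells. Measured at 24 h after dosing; gain or loss of signal fitted versus DMSO.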
# [3] = ATG_Oct_MLP_CIS: Attagene CIS-FACTORIAL HepG2 Assay for human Octamer-Binding Transcription Factor (Oct) (AID 2282993); details: HepG2 Attagene cis-factorial Oct reporter, mRNA; actives raise or lower the signal
# In short: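 HepG2 cells transiently transfected with cis-element-driven reporter transcription units (endogenous TF activity); 24 h compound exposure. Reporter mRNA quantified by RT-PCR, 6-FAM labelling, HpaI digestion and capillary electrophoresis; bidirectional fit versus DMSO baseline.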
# [4] = molecular target: Cellular tumor antigen p53 (Homo sapiens) (UniProt P04637); test: ATG_p53_CIS: Attagene CIS-FACTORIAL HepG2 Assay for human p53 Transcription Factor (AID 2282994); details: HepG2 p53 cis-element reporter, Attagene mRNA; actives raise or lower the signal
# Chain of Cellular tumor antigen p53 (Homo sapiens) (P04637 whole entry, looked up): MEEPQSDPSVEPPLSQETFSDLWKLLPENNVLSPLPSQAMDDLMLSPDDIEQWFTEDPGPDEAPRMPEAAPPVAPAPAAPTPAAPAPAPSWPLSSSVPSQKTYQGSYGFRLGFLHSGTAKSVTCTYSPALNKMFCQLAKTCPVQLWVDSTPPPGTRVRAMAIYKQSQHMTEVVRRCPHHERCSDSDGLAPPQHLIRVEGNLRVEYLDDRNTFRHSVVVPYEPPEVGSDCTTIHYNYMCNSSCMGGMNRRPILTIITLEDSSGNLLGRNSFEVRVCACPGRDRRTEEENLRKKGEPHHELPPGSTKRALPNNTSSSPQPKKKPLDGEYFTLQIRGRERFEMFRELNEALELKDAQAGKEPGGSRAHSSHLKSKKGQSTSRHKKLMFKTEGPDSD
# In short: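 Endogenous p53 activity read in transiently transfected HepG2 from a cis-element-driven reporter transcript after 24 h exposure. RNA reverse-transcribed, PCR-amplified, fluorescently labelled and sized by capillary electrophoresis; gain or loss fitted against DMSO baseline.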
# [5] = BSK_3C_uPAR: BioMAP Diversity Plus: 3C Assay for Urokinase-type plasminogen activator receptor (uPAR) Biomarker Activity (AID 2282998); details: BioMAP 3C HUVEC, uPAR biomarker ELISA; actives raise or lower the signal
# In short: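 Primary human umbilical vein endothelial cells, 3C system; surface uPAR measured by ELISA 24 h after dosing. Cytotoxicity via SRB total protein in parallel cultures; bidirectional fit against DMSO.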
# [6] = BSK_4H_Eotaxin3: BioMAP Diversity Plus: 4H Assay for Eotaxin 3 Biomarker Activity (AID 2283000); details: primary human endothelial cells (HUVEC); actives raise or lower the signal;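 as to outcome: CCL26 protein level quantified by ELISA in parallel with SRB cytotoxicity check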
# In short: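 HUVEC, 24 h post-dose, ELISA for Eotaxin-3/CCL26. Gain or loss of signal fitted bidirectionally vs DMSO baseline.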
# [7] = molecular target: human Peroxisome Proliferator-activated Receptor delta (PPARd), PPARD (gene 5467) (UniProt Q03181); test: ATG_PPARd_TRANS: Attagene TRANS-FACTORIAL HepG2 Assay for human Peroxisome Proliferator-activated Receptor delta (PPARd) (AID 2283002; active = hit-call score of the fitted dose curve at least 0.9, where 1 is the maximum)
# Chain of human Peroxisome Proliferator-activated Receptor delta (PPARd), PPARD (gene 5467) (Q03181 whole entry, looked up, the tested form may be a part): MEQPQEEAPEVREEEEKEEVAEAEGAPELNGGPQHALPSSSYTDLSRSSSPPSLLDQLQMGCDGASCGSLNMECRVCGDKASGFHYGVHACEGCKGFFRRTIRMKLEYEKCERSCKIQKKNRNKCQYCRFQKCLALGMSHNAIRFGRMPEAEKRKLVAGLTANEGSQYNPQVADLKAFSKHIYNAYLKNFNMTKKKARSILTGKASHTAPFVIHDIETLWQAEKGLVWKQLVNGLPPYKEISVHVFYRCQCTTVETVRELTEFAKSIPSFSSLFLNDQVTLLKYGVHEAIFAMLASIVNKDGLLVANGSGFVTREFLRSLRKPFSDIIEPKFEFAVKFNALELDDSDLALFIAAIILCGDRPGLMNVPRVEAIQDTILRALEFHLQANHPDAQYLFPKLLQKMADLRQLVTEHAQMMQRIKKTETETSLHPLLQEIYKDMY
# In short: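 Measured quantity: GAL4-UAS reporter transcript induction in HepG2 after 24 h chemical dosing, with NR-Gal4 chimeras supplied by transient transfection. Detection by RT-PCR and capillary electrophoresis; upward fit against DMSO.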
# [8] = read-out: Intercellular Adhesion Molecule 1 (ICAM1), ICAM1 (gene 3383); test: BSK_3C_ICAM1: BioMAP Diversity Plus: 3C Assay for Intercellular Adhesion Molecule 1 (ICAM1) Biomarker Activity (AID 2283003); details: primary human endothelial cells (HUVEC); actives raise or lower the signal
# In short: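 ELISA read-out of ICAM-1; HUVEC (primary human), 3C system, 24 h post-dosing; bidirectional fit vs DMSO baseline.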
# [9] = BSK_3C_Proliferation: Cell Proliferation Assessment in the BioMAP Diversity Plus: 3C Assay (AID 2283006); details: primary human endothelial cells (HUVEC);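 as to AC50: potency may reflect either rise or fall in cell number versus DMSO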
# In short: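 HUVEC, sub-confluent; 48 h chemical exposure; 10% TCA fix, 0.1% SRB stain, A560 total protein. Gain or loss of signal fitted both directions vs DMSO control.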
# [10] = molecular target: Peroxisome proliferator-activated receptor gamma (Homo sapiens) (UniProt P37231); test: ATG_PPARg_TRANS: Attagene TRANS-FACTORIAL HepG2 Assay for human Peroxisome Proliferator-activated Receptor-gamma (PPARg) (AID 2283007; active = hit-call score of the fitted dose curve at least 0.9, where 1 is the maximum)
# Chain of Peroxisome proliferator-activated receptor gamma (Homo sapiens) (P37231 whole entry, looked up): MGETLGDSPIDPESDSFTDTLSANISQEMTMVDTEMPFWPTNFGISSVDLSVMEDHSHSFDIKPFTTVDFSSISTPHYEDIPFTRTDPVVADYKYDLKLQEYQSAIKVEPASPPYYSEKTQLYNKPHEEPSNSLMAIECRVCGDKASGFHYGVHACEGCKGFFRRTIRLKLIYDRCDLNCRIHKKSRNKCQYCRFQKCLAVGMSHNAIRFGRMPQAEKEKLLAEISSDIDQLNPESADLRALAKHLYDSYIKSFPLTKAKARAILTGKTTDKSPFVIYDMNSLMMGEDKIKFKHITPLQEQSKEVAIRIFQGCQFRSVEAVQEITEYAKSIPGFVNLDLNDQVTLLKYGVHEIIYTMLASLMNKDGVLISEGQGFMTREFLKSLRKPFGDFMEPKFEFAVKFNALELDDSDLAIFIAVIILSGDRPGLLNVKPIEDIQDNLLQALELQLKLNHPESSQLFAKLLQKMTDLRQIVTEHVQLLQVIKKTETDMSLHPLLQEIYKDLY
# In short: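 Human hepatoma HepG2, transient MRTU transfection, 24 h treatment. mRNA reporter signal by RT-PCR plus capillary electrophoresis, fluorescence detection; fitted for increase over DMSO negative control.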
# [11] = molecular target: human RAR-related Orphan Receptor gamma (RORg), RORC (gene 6097) (UniProt P51449); test: ATG_RORg_TRANS: Attagene TRANS-FACTORIAL HepG2 Assay for human RAR-related Orphan Receptor gamma (RORg) (AID 2283011; active = hit-call score of the fitted dose curve at least 0.9, where 1 is the maximum)
# Chain of human RAR-related Orphan Receptor gamma (RORg), RORC (gene 6097) (P51449 whole entry, looked up, the tested form may be a part): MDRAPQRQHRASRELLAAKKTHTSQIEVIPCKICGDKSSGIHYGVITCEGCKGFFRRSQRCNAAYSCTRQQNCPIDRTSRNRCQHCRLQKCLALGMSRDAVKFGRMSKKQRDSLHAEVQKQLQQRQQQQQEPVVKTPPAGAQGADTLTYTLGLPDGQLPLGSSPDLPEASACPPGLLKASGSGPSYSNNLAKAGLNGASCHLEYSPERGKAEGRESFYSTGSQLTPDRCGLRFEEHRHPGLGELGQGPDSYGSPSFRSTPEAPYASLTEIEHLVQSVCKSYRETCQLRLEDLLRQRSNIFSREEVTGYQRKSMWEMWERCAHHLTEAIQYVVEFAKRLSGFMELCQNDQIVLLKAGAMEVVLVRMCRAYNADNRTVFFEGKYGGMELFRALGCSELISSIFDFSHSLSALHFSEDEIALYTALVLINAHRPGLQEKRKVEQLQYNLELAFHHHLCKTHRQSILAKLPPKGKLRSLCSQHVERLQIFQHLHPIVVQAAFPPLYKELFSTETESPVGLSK
# In short: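 Readout: reporter transcript induction (RT-PCR, fluorescent primer extension, capillary electrophoresis) after 24 h compound exposure of transiently transfected HepG2 cells carrying a RORg-Gal4 chimera and GAL4-UAS reporters; DMSO served as baseline, with increasing signal fitted.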
# [12] = molecular target: Retinoic acid receptor RXR-alpha (Homo sapiens) (UniProt P19793); test: ATG_RXRa_TRANS: Attagene TRANS-FACTORIAL HepG2 Assay for human Retinoid X Receptor alpha (RXRa) (AID 2283012; active = hit-call score of the fitted dose curve at least 0.9, where 1 is the maximum)
# Chain of Retinoic acid receptor RXR-alpha (Homo sapiens) (P19793 whole entry, looked up, the tested form may be a part): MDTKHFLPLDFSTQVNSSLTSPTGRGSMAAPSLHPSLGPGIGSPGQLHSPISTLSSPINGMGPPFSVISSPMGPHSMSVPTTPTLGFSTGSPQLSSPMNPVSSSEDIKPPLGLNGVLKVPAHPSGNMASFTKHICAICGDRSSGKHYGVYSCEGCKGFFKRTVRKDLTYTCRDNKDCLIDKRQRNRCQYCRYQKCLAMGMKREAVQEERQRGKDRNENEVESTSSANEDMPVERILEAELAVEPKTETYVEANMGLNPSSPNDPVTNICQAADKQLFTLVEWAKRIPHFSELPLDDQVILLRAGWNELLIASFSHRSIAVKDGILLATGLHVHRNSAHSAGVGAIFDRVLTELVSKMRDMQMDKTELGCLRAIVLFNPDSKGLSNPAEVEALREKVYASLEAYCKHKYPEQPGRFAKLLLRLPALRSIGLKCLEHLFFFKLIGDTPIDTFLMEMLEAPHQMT
# In short: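 Read-out: fluorescent reporter-transcript fragments quantified by capillary electrophoresis after RT-PCR. Transiently transfected HepG2 cells carrying GAL4-UAS reporters and NR-GAL4 chimeras were exposed to chemical for 24 h; activity scored as increase over DMSO.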
# [13] = molecular target: human Retinoid X Receptor beta (RXRb), RXRB (gene 6257) (UniProt P28702); test: ATG_RXRb_TRANS: Attagene TRANS-FACTORIAL HepG2 Assay for human Retinoid X Receptor beta (RXRb) (AID 2283013; active = hit-call score of the fitted dose curve at least 0.9, where 1 is the maximum)
# Chain of human Retinoid X Receptor beta (RXRb), RXRB (gene 6257) (P28702 whole entry, looked up, the tested form may be a part): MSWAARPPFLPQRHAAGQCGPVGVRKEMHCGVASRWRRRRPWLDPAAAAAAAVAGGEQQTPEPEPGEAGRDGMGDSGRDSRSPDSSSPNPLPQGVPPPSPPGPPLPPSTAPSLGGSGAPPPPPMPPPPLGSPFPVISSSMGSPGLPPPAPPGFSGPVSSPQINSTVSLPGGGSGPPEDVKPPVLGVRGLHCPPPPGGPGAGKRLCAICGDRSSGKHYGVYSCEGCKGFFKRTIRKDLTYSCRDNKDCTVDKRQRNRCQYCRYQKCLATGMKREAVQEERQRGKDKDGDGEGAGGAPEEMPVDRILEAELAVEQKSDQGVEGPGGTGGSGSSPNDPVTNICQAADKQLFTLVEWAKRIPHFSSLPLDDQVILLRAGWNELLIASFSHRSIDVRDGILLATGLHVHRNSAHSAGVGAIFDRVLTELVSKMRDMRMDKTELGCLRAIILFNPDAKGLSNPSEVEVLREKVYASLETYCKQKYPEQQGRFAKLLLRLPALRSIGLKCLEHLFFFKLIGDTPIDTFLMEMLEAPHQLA
# In short: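 Read-out: reporter mRNA induction via RT-PCR plus capillary electrophoresis fluorescence, analysed as signal increase relative to DMSO. Cells were human HepG2, transiently transfected with GAL4-UAS reporter constructs and chimeric receptor-Gal4 fusions, dosed for 24 h.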
# [14] = BSK_3C_VCAM1: BioMAP Diversity Plus: 3C Assay for Vascular cell adhesion molecule 1 (VCAM1) Biomarker Activity (AID 2282999); details: BioMAP 3C HUVEC, VCAM1 ELISA, cytokine-stimulated; actives raise or lower the signal
# In short: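 Vascular primary endothelium (human umbilical vein) was exposed to chemicals and assayed 24 h later. VCAM-1 levels came from ELISA, with DMSO serving as baseline for bidirectional fitting.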
# [15] = molecular target: human Retinoic Acid Receptor gamma (RARg), RARG (gene 5916) (UniProt P13631); test: ATG_RARg_TRANS: Attagene TRANS-FACTORIAL HepG2 Assay for human Retinoic Acid Receptor gamma (RARg) (AID 2283009; active = hit-call score of the fitted dose curve at least 0.9, where 1 is the maximum;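 as to AC50: AC50 is for reporter induction above DMSO meaning RARg activation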)
# Chain of human Retinoic Acid Receptor gamma (RARg), RARG (gene 5916) (P13631 whole entry, looked up, the tested form may be a part): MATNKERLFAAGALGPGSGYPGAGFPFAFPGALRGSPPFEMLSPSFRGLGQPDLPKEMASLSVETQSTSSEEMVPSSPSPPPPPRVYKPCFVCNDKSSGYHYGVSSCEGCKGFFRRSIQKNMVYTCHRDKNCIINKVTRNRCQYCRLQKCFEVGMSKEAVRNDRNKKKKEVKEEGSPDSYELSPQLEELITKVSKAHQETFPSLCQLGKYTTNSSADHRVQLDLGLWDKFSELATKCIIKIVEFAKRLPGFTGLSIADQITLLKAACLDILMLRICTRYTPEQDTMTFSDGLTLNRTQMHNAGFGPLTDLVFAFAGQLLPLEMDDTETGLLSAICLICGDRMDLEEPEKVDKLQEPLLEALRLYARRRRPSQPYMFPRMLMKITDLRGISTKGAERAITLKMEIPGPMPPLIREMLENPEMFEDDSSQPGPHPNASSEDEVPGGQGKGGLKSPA
# In short: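 Readout: reporter transcript levels via RT-PCR, 6-FAM primer-extension labelling, HpaI digestion and capillary electrophoresis. Cells: HepG2 carrying transfected RARg-GAL4 chimera plus UAS reporter set. Dosing 24 h; DMSO negative control.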
# [16] = molecular target: human Peroxisome Proliferator-activated Receptor alpha (PPARa), PPARA (gene 5465) (UniProt Q07869); test: ATG_PPARa_TRANS: Attagene TRANS-FACTORIAL HepG2 Assay for human Peroxisome Proliferator-activated Receptor alpha (PPARa) (AID 2283001; active = hit-call score of the fitted dose curve at least 0.9, where 1 is the maximum;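 also: potency for gain of reporter signal over DMSO so agonist or activator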)
# Chain of human Peroxisome Proliferator-activated Receptor alpha (PPARa), PPARA (gene 5465) (Q07869 whole entry, looked up, the tested form may be a part): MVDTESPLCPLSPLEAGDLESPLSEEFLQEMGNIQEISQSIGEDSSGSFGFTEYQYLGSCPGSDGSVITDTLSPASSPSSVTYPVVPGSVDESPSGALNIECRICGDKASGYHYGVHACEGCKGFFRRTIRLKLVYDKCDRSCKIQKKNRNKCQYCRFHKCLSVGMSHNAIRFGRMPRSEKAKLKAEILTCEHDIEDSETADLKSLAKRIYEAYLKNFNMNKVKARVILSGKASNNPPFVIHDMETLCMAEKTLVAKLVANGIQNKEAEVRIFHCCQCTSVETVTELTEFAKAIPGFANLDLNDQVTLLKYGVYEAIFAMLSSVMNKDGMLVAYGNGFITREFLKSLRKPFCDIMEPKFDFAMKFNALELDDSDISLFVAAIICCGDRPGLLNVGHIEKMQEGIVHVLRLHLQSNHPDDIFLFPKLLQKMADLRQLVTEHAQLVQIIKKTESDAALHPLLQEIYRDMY
# In short: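 Exposure: 24 h, transiently transfected HepG2 cells. Endpoint: GAL4-UAS reporter mRNA, RT-PCR with capillary electrophoresis fluorescence. Baseline: DMSO; increases fitted.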
# [17] = molecular target: Nuclear receptor subfamily 1 group I member 2 (Homo sapiens) (UniProt O75469); test: ATG_PXR_TRANS: Attagene TRANS-FACTORIAL HepG2 Assay for human Pregnane X Receptor (PXR) (AID 2283008; active = hit-call score of the fitted dose curve at least 0.9, where 1 is the maximum)
# Chain of Nuclear receptor subfamily 1 group I member 2 (Homo sapiens) (O75469 whole entry, looked up, the tested form may be a part): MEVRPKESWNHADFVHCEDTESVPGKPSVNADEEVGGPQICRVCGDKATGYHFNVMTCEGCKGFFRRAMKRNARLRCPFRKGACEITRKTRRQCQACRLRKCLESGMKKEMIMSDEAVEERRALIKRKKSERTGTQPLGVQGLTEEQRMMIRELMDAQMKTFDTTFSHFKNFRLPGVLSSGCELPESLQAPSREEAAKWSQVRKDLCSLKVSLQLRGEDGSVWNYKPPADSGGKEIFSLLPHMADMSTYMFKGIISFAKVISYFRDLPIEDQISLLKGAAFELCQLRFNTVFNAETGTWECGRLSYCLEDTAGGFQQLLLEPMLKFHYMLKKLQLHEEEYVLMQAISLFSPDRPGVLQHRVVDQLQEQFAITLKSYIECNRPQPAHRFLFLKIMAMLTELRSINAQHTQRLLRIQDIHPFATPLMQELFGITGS
# In short: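 Transactivation by exogenous PXR–GAL4 fusion measured as reporter transcript induction after 24 h compound treatment of transfected human HepG2 cells. Read-out via RT-PCR and capillary electrophoresis of labelled fragments, fitted upward relative to DMSO.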
# [18] = molecular target: human RAR-related Orphan Receptor beta (RORb), RORB (gene 6096) (UniProt Q92753); test: ATG_RORb_TRANS: Attagene TRANS-FACTORIAL HepG2 Assay for human RAR-related Orphan Receptor beta (RORb) (AID 2283010; active = hit-call score of the fitted dose curve at least 0.9, where 1 is the maximum)
# Chain of human RAR-related Orphan Receptor beta (RORb), RORB (gene 6096) (Q92753 whole entry, looked up, the tested form may be a part): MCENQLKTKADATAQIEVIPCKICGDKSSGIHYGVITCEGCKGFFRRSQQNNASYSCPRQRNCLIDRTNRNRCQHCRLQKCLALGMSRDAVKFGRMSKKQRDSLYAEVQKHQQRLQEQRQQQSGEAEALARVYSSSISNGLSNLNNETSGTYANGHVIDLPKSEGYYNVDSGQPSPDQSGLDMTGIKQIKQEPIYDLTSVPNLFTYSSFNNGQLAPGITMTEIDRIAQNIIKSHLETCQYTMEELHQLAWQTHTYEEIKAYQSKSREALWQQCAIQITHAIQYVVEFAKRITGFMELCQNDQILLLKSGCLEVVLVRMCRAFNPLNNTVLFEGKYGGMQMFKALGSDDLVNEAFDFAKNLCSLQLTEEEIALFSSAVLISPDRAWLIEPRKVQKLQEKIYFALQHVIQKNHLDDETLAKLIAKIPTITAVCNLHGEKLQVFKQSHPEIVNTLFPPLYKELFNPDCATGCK
# In short: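 HepG2, transient MRTU transfection (GAL4-UAS reporters, exogenous NR-Gal4 chimeras); 24 h compound exposure; total RNA → RT-PCR → 6-FAM primer extension → HpaI digest → CE fluorescence. Positive direction vs DMSO baseline.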
# [19] = molecular target: human Thyroid Receptor alpha (THRa1), THRA (gene 7067) (UniProt P10827); test: ATG_THRa1_TRANS: Attagene TRANS-FACTORIAL HepG2 Assay for human Thyroid Receptor alpha (THRa1) (AID 2283014; active = hit-call score of the fitted dose curve at least 0.9, where 1 is the maximum)
# In short: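 HepG2 cells transiently transfected with multiplexed GAL4-UAS reporter units for exogenous chimeric THRa1-Gal4; reporter mRNA measured 24 h after dosing by RT-PCR, 6-FAM labelling, HpaI digestion and capillary electrophoresis. Gain-of-signal fitted versus DMSO baseline.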
smiles,measurement,setting,value
CCCCCCCCCCCCc1ccccc1,outcome,[1],inactive
same,outcome,[2],inactive
same,outcome,[3],inactive
same,outcome,[4],inactive
same,outcome,[5],inactive
same,AC50,[6],26.6 µM (active)
same,outcome,[7],inactive
same,outcome,[8],inactive
same,outcome,[9],inactive
same,outcome,[10],inactive
same,outcome,[11],inactive
same,outcome,[12],inactive
same,AC50,[13],61.2 µM (active)
Clc1nc(Cl)c(Cl)c(Cl)c1Cl,outcome,[1],inactive
same,AC50,[2],11.2 µM (active)
same,outcome,[3],inactive
same,outcome,[4],inactive
same,outcome,[5],inactive
same,AC50,[14],16.5 µM (active)
same,outcome,[6],inactive
same,outcome,[7],inactive
same,outcome,[8],inactive
same,AC50,[9],20 µM (active)
same,AC50,[10],3.02 µM (active)
same,outcome,[15],inactive
same,outcome,[11],inactive
same,outcome,[13],inactive
Cc1ccc(O)cc1,outcome,[1],inactive
same,outcome,[2],inactive
same,outcome,[3],inactive
same,outcome,[4],inactive
same,outcome,[5],inactive
same,outcome,[14],inactive
same,outcome,[6],inactive
same,outcome,[8],inactive
same,outcome,[9],inactive
Cn1cnc([N+](=O)[O-])c1Sc1ncnc2nc[nH]c12,outcome,[1],inactive
same,AC50,[2],29.5 µM (active)
same,outcome,[3],inactive
same,outcome,[4],inactive
same,outcome,[5],inactive
same,outcome,[14],inactive
same,outcome,[6],inactive
same,AC50,[16],26.4 µM (active)
same,outcome,[7],inactive
same,outcome,[8],inactive
same,AC50,[9],6.59 µM (active) and 2.94 µM (active) and 9.77 µM (active)
same,AC50,[10],39.9 µM (active)
same,AC50,[17],29.8 µM (active)
same,AC50,[15],26.1 µM (active)
same,outcome,[18],inactive
same,outcome,[12],inactive
same,outcome,[13],inactive
same,AC50,[19],27.2 µM (active)
